Among the data in PubChem BioAssay AID873 (PCMD, 2007) are inhibition values, retold here.

SMILES strings stand for the structures. Screen size: about 210,000 compounds; about 1,300 (0.62%) were called active. This excerpt belongs to a sample that is enriched for actives. Values without a mark were called inactive.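 Rule for the calls: active = inhibition of 40% or more; inactive = the rest.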

Broadly, the inhibition is the drop in the measured response relative to a control, in per cent.

Chain of Kallikrein-5 (Homo sapiens) (Q9Y337 67-293 limits assumed): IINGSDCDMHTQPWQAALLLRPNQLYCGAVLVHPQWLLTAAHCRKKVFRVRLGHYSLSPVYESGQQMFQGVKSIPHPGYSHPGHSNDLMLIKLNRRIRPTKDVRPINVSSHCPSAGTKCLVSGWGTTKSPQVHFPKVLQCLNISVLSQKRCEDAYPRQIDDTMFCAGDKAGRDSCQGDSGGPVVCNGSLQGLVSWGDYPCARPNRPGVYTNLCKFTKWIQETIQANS

This assay addresses Kallikrein-5 (Homo sapiens) (UniProt Q9Y337). Briefly: human KLK5 protease inhibitors, primary screen, biochemical, 1536-well (AID 873).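 Note: 0% = enzyme controls without compound and 100% = no-enzyme blanks.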 The conditions noted are these: recombinant hK5, fluorogenic AMC substrate cleavage; at 5 µM; stronger effect = higher value.
Take `COc1cc(C)nc(N2CCCC(C(=O)NCC(C)C)C2)n1` (stereo unspecified): the inhibition is 61.5% (active).

For `COC(=O)c1ccc(NC(=O)c2ccco2)cc1`, the inhibition is -16.9%.

Regarding `COCCCNC(=O)c1ccc2c(c1)ncn2-c1ccccc1OC`, the inhibition was -11.7%.

Consider `COCCNC(=O)Cn1cc(C(=O)c2cccs2)c2ccccc21`, for which the inhibition is -5.68%.

As for `CCOC(=O)c1ccc(NC(=O)c2cc(=O)[nH]c3ccccc23)cc1`, the inhibition is -1.31%.

As for `Cn1c(=O)c2c(-c3cccc(Br)c3)c(C#N)c(N)nc2n(C)c1=O`, the inhibition is 2.05%.

Take `CCCN(CC(=O)Nc1ccccc1C)C(=O)c1cc(=O)[nH]c2ccccc12`: the inhibition was 45.5% (active).

With `CCc1c(C)nc2c(-c3ccccc3)c(C)nn2c1Nc1ccc(NC(C)=O)cc1`, the inhibition is -10.1%.

For the compound `CN1CCN(S(=O)(=O)c2cccc(C(=O)O)c2)CC1`, the inhibition is -1.38%.

`C/C(Cc1ccccc1)=N\NC(=O)CNC(=O)c1ccc2c(c1)OCCO2`: the inhibition was -2.98%.

Turning to `COC(=O)Cn1cc(C(=O)c2cccs2)c2ccccc21`, the inhibition was 40.6% (active).

Take `CCc1nc2sc(C(=O)O)c(N)c2c2c1CCCC2`: the inhibition is -8.59%.

`O=C(O)C#Cc1cccc2ccccc12`: the inhibition is 42.9% (active).

Regarding `C(=C\c1ccccc1)/CSc1nnc(-c2cccnc2)n1Cc1ccco1`, the inhibition was 59.8% (active).

With `CCC(C)OC(=O)C(C)Oc1ccc(-c2ccccc2)cc1` (stereo unspecified), the inhibition is 54.9% (active).

On to `Cc1cc(C(=O)NCCc2ccc(Cl)cc2)n(-c2ccccc2)n1`, for which the inhibition is 0.87%.

Turning to `Brc1ccc2ncnc(NCc3cccnc3)c2c1`, the inhibition was -4.89%.

Take `CC(=O)c1ccc(S(=O)(=O)N2CCN(C(=O)/C=C/c3ccc4ccccc4n3)CC2)cc1`: the inhibition is -6.25%.

For `CCOc1ccccc1N1CN(Cc2ccccc2)CNC1=S`, the inhibition was -6.7%.

Take `CCOc1ccccc1NC(=O)CCN1CCN(S(=O)(=O)c2ccc(OC)cc2)CC1`: the inhibition is 0.91%.

On to `O=C(CSc1ccccc1)Nc1ccc(NC(=O)c2ccco2)cc1`, for which the inhibition is -26.9%.

Take `COCCNc1nc(-c2ccccc2)nc2c1oc1ccccc12`: the inhibition is 1.99%.

Turning to `COc1cccc2c1OCC1COc3c(c(=O)n(C)c(=O)n3C)C21` (stereo unspecified), the inhibition is 50.2% (active).

With `CCCc1ccc(C(=O)[C@@H]2[C@@H](C(C)=O)N3c4ccc(F)cc4C=C[C@@H]3[C@@]23C(=O)Nc2ccccc23)cc1`, the inhibition was 3.66%.

As for `COCc1cc(=O)[nH]c(SC)n1`, the inhibition is 4.7%.

With `CC(C)N(C(=O)c1ccc(-c2ccccc2F)cc1)C(C)C`, the inhibition is 52.5% (active).

On to `COc1ccccc1-n1cnc2cc(NS(=O)(=O)c3ccccc3)ccc21`, for which the inhibition is 53.3% (active).

For `COc1cccc2c(O)cc(=O)n(C)c12`, the inhibition was -13.9%.

Take `O=C(NCCc1ccccc1)c1ccc(OCCOc2ccccc2)cc1`: the inhibition is 79.7% (active).

In the case of `O=C(CNc1ccc(F)cc1F)NC(=O)NCc1ccco1`, the inhibition is -1.58%.

Take `O=C(O)CSc1nccc2ccccc12`: the inhibition is -3.99%.

For the compound `Cc1cccc(NC(=S)Nc2ccc(Cl)c(Cl)c2)c1`, the inhibition was -7.18%.

With `Cc1cc(C)n(CC(C)NCc2c(C(=O)N3CCOCC3)nc3c(C)cccn23)n1` (stereo unspecified), the inhibition is 1.63%.

Turning to `O=C(O)Cc1ccc(-c2ccccc2)cc1`, the inhibition is -3.86%.

On to `COC(=O)c1sc(C(F)(F)F)c(-c2ccccc2)c1S(=O)(=O)N(C)C`, for which the inhibition was 0.56%.

Turning to `C/C(=N\NC(=O)c1nc(C)cc(C)n1)c1ccccc1`, the inhibition is -8.77%.

For the compound `COc1ccc(N=C(C)c2sc3ccccc3c2O)cc1`, the inhibition was 2.85%.

For the compound `CCOc1ccccc1NC(=O)Nc1cc(OC)ccc1OC`, the inhibition is -0.87%.

Take `O=C(Nc1ccc(Oc2ccccc2)cc1)c1ccco1`: the inhibition was 69.2% (active).

In the case of `Cc1oc(CC(C)C)c(CN2CCCC2)c1C(=O)O`, the inhibition is 40.4% (active).

As for `CCCOc1ccc(C(=O)NCCc2ccccc2)cc1`, the inhibition is -7.86%.

Turning to `O=c1c(Cl)c(NC2CC2)cnn1-c1ccccc1`, the inhibition was -14.4%.

`COC(=O)CNc1nc(Cl)nc(N2CCC(C)CC2)n1`: the inhibition is -2.61%.

`CC12CN(NC(=O)c3ccc(Cl)cc3)C3(C#N)CC1CCC23C` (stereo unspecified): the inhibition is 78.4% (active).

Regarding `C/C(=N/NC(=O)CN1CCN(S(=O)(=O)c2ccc(Br)cc2)CC1)c1ccncc1`, the inhibition was 1.01%.

`CSc1nnc(-c2ccc(C(F)(F)F)cn2)o1`: the inhibition is 2.93%.

`Cc1cccc(NC(=S)Nc2ccc(Br)cc2)c1`: the inhibition is 3.76%.

On to `O=C(NC1CCCCC1)c1cc(C2CC2)on1`, for which the inhibition is -1.29%.

For the compound `Cc1[nH]n(-c2ccccc2)c(=O)c1N=Nc1ccccc1C(=O)N1CCCCC1`, the inhibition was 3.28%.

As for `Cc1onc(C(=O)NN)c1-c1csc(COc2ccccc2)n1`, the inhibition is -6.54%.

Regarding `Cc1nc(Cl)c2oc3ccccc3c2n1`, the inhibition is 42.9% (active).

Turning to `O=C(NCC1CCCO1)/C(=C\c1ccco1)NC(=O)c1ccccc1` (stereo unspecified), the inhibition was -1.75%.

With `Cc1ccccc1CSc1nnc(CCCCCNC(=O)OC(C)(C)C)o1`, the inhibition was 0.98%.

In the case of `COc1ccc(-c2noc(-c3ccc(C)cc3)n2)cc1`, the inhibition is -5.34%.

Regarding `Nc1ccc2nn(-c3ccc(Cl)cc3)nc2c1`, the inhibition is -10.3%.

On to `COc1ccccc1C1CCN(c2ccc([N+](=O)[O-])cn2)CC1`, for which the inhibition was 0.29%.

Take `COc1ccc(N2CCC(CNC(=S)Nc3c(C)cccc3C)C2)cc1` (stereo unspecified): the inhibition was -0.97%.

Turning to `COC(=O)c1nc(NC(=O)c2ccc(Cl)cc2)n[nH]1`, the inhibition is -14.4%.

As for `O=C(O)C1CCCCC1C(=O)Nc1ccc(Cl)cc1` (stereo unspecified), the inhibition is 2.31%.

With `Cc1ccc(-c2nc(SCC(=O)Nc3ccccc3OC(F)F)c3c(C)c(C(=O)O)sc3n2)cc1`, the inhibition is 0.7%.

As to `CCOCCCNCc1ccc(OCc2ccc(F)cc2)c(OC)c1`, the inhibition is -4.94%.

Take `O=C(O)CCCCCCCCCC[n+]1ccccc1`: the inhibition was -3.11%.

For `O=C(Nc1ccccc1F)c1ccccc1-c1ccccc1`, the inhibition was -10.7%.

On to `O=C(Nc1ccccc1-c1ccccc1)c1cccs1`, for which the inhibition was 40% (active).

In the case of `CCCNc1c(N)c(=O)c1=O`, the inhibition is -0.24%.

As for `COC(=O)c1ccc(CN2CCC(CO)(Cc3ccc(OC)cc3)CC2)cc1`, the inhibition is -3.09%.

Turning to `C=CCNC(=O)c1ccc2c3n(nc2c1)-c1ccc(C)cc1CO3`, the inhibition was 2.58%.

For `C=CCn1c(CNC(=O)c2ccco2)nnc1SCC(=O)c1ccc(OC)cc1`, the inhibition is 1.62%.

Regarding `Cc1coc2cc3oc(=O)c(CCC(=O)O)c(C)c3cc12`, the inhibition is -1.04%.

For `CC(C)CNC(=O)C1CCCN(S(=O)(=O)c2ccc(-n3cnnn3)cc2)C1` (stereo unspecified), the inhibition is 11.1%.

Regarding `CC1CC(C)CN(S(=O)(=O)c2cccc(C(=O)N3C(=O)c4cccc(N)c4C3=O)c2)C1` (stereo unspecified), the inhibition is 83.1% (active).

With `O=C(CSc1nnc(-c2cccnc2)n1Cc1ccco1)c1ccc(Cl)c(Cl)c1`, the inhibition was -11.9%.

In the case of `COc1cc(C(=O)N2CCN(C/C=C/c3ccccc3)CC2)cc(OC)c1C`, the inhibition is 46.4% (active).

For `Cc1nc2cc(NC(=O)Nc3cccc(F)c3)ccc2n1C`, the inhibition is 17%.

On to `Cn1c2ccc(F)cc2c2nnc(NN)nc21`, for which the inhibition is 3.58%.

In the case of `Cc1cccc(N(C)C(=O)c2cc3c(=O)[nH]c4ccc(C)cc4c3s2)c1`, the inhibition is 1.34%.

With `CNc1ccc([N+](=O)[O-])cc1C(=O)O`, the inhibition is -11.4%.

With `CC12COC3(C(=O)Nc4ccc(Cl)cn4)CC1CCC32C` (stereo unspecified), the inhibition was -6.22%.

As for `CCS(=O)(=O)c1cc([N+](=O)[O-])c(Sc2ccccc2N)s1`, the inhibition is 3.91%.

For the compound `COc1ccc(C(=O)Nc2cccc(S(C)(=O)=O)c2)cc1`, the inhibition is 9.53%.

In the case of `O=C(O)Cc1ccc(NC(=O)C2CCCCC2C(=O)O)cc1` (stereo unspecified), the inhibition was 46.5% (active).

For `CC(C)CNc1ncnc2c1cnn2Cc1ccc(Cl)cc1`, the inhibition was -1.93%.

With `CCOc1ccc(CN(Cc2ccco2)C(c2cccs2)c2nnnn2C(C)(C)C)cc1` (stereo unspecified), the inhibition was 9.28%.

Turning to `COCCNC(=S)N1CCN(C)CC1`, the inhibition is 0.97%.

In the case of `Cc1nc(N2CCCC2C(=O)O)c2oc3ccccc3c2n1` (stereo unspecified), the inhibition is -6.49%.

With `CCCc1cc(-c2nc(-c3ccc(C)cc3)cs2)ccn1`, the inhibition was -10.9%.

Take `COc1cc(OC)cc(/C(N)=N/O)c1`: the inhibition was -2.69%.

Turning to `CNC(=O)NC(=O)C(C)N1CCN(C/C=C/c2ccccc2)CC1` (stereo unspecified), the inhibition was -1.97%.

In the case of `O=C(Nc1ccc(S(=O)(=O)N2CCOCC2)cc1)c1ccc2ncsc2c1`, the inhibition is 6.27%.

As to `C/C(=N\NC(=S)NCc1ccccc1)c1ccc(Cl)cc1`, the inhibition was 56.7% (active).

On to `C/C(Cc1ccccc1)=N\NC(=O)CNC(=O)c1cccc(Br)c1`, for which the inhibition is -15.8%.

For `CC(C)(C)OC(=O)NCCCCCC(=O)N/N=C/c1coc2ccccc2c1=O`, the inhibition was -0.18%.

As for `O=C(NCCc1csc(-c2ccccc2)n1)c1ccccc1F`, the inhibition was 0.78%.

With `COc1cccc(NC(=O)c2ccccc2SC)c1`, the inhibition is -2.44%.

Consider `CCc1cc(CNC(=O)CC2C(=O)NCCN2Cc2ccccc2C(F)(F)F)on1` (stereo unspecified), for which the inhibition was -3.44%.

With `Cc1cc(=O)oc2cc(OCC(=O)Nc3nnc(C4CC4)s3)ccc12`, the inhibition was 5.43%.

For the compound `COc1ccc(-c2noc(CSc3ccc(C)cc3)n2)cc1`, the inhibition was 55.4% (active).

As to `Cc1ccc(Nc2nc(Cl)c(C=O)s2)cc1`, the inhibition is 0.92%.

For the compound `O=C(Cn1cc(C(=O)c2cccs2)c2ccccc21)NCc1cccs1`, the inhibition is -1.96%.

Turning to `CC(C)c1csc(CN2CCC(CO)(Cc3ccccc3)CC2)n1`, the inhibition is 40.6% (active).

In the case of `Cc1ccc(N2C(=O)CC(Nc3cccc4ccccc34)C2=O)cc1` (stereo unspecified), the inhibition is 0.34%.
